# According to PubChem BioAssay AID651658 (Broad Institute, 2012):
# Hit rate of the full screen: of about 340,000 compounds, about 5,100 (1.5%) were called active.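 How the source made its calls: active means mean Tm shift, scaled 0 neutral to 100 positive control, at about 1.3% or above, every replicate too (limit read from the data); inconclusive means no clear call, values can overlap the other calls; inactive means the rest.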 The full list was thinned out, with actives kept by preference.
# Target: Fibroblast growth factor 22 (Homo sapiens) (UniProt Q9HCT0)
# Sequence (Q9HCT0 whole entry, looked up): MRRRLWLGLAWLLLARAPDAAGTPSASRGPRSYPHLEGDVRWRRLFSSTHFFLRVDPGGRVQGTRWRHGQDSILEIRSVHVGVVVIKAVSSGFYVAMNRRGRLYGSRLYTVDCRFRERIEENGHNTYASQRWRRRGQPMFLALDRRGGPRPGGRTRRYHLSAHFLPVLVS
# Assay: FGF22 ligand-induced thermal stabilization – biophysical, thermal shift, single point, FGF22 synaptogenesis inhibitor project, primary screen (AID 651658)
# Settings: recombinant FGF22 thermal shift, SYPRO orange fluorescence; at 9.99 µM; hits give high values; percent of sucrose octasulfate shift, DMSO zero
row,Compound,"activity (Tm shift, normalised)"
1,CCCNC(=O)N1CC2(CN(C(=O)c3cnccn3)C2)c2c([nH]c3cc(OC)ccc23)[C@@H]1CO,0.028% (inactive)
2,O=C(CN1CCOCC1)N1CC(=O)N2[C@H](C1)[C@H](c1ccc(/C=C/c3ccccc3)cc1)[C@@H]2CO,-0.125% (inactive)
3,O=C(O)CSCC(=O)Nc1ccc(C(F)(F)F)cc1,43% (active)
4,O=C(CSc1nnc2ccccn12)c1ccccc1,-0.056% (inactive)
5,O=C(OCc1ccc(-c2ccccc2)cc1)c1cccc(O)c1,-0.21% (inactive)
6,C[C@@H]1CCCCO[C@@H](CN(C)C(=O)Nc2ccc(C(F)(F)F)cc2)[C@H](C)CN([C@@H](C)CO)C(=O)c2cc(N(C)C)ccc2O1,-1.45% (inactive)
7,COc1ccc(C(C(=O)NC(C)(C)C)N(Cc2ccc(F)cc2)C(=O)CCC(=O)Nc2cc(C)on2)cc1 (configuration not stated),-0.347% (inactive)
8,C[C@H](CO)N1C[C@H](C)[C@H](CN(C)Cc2ccc(C(=O)O)cc2)OCc2cn(nn2)CCCC1=O,-0.002% (inactive)
9,O=C(C[C@H]1C[C@H]2c3cc(NC(=O)C4CCOCC4)ccc3O[C@H]2[C@@H](CO)O1)NCCN1CCCCC1,0.018% (inactive)
10,COc1ccccc1CNC(=O)COc1ccc(C)nc1[N+](=O)[O-],0.224% (inactive)
11,CC(=O)NC[C@H]1[C@H](c2ccccc2)[C@@H](CO)N1C(=O)Cc1cccnc1,-0.409% (inactive)
12,CNS(=O)(=O)c1ccc(NC(=O)Nc2ccc3c(c2)OCO3)cc1,-0.016% (inactive)
13,O=C(COc1ccc([N+](=O)[O-])cc1)Nc1cccc(C(=O)Nc2ccccc2C(=O)O)c1,1.4% (active)
14,CC=Cc1ccc2n(c1=O)C[C@@H]1[C@@H](CO)[C@H](C(=O)N[C@H](C)c3ccccc3)N(C(=O)c3cnccn3)[C@H]21 (mixture of isomers),-0.323% (inactive)
15,Cc1cc(N)n(-c2ccc(S(=O)(=O)N3CCCC3)cc2[N+](=O)[O-])n1,-0.196% (inactive)
16,Cn1c(=O)c2cc(S(=O)(=O)NCCC(=O)Nc3ccc(F)cc3F)ccc2n(C)c1=O,43.3% (active)
17,COc1ccc(CN(C)Cc2nc3cc(OC)c(OC)cc3c(=O)[nH]2)c(OC)c1,43.6% (active)
18,O=C(N/N=C/c1ccc(Cl)c(Cl)c1)c1ccc2nc[nH]c2c1,1.65% (active)
19,O=C(Nc1ccccc1)Nc1nc2ccccc2s1,43.2% (active)
20,COCC(=O)N1CCCCN2[C@H](CO)[C@H](c3ccc(C#Cc4ccc(OC)cc4)cc3)[C@H]2C1,0.2% (inactive)
21,COc1cc2nc(CN(C)Cc3ccc(F)cc3)[nH]c(=O)c2cc1OC,-0.106% (inactive)
22,Cc1ccc(S(=O)(=O)NCCC(=O)Nc2cccc(S(N)(=O)=O)c2)cc1C,-0.18% (inactive)
23,COc1ccccc1S(=O)(=O)N(C)C[C@H]1Oc2cc(C#CCC3CCCC3)ccc2S(=O)(=O)N([C@@H](C)CO)C[C@H]1C,0.195% (inactive)
24,COCC#Cc1ccc2c(c1)O[C@H](CN(C)CC1CC1)[C@H](C)CN([C@H](C)CO)S2(=O)=O,0.379% (inactive)
25,COc1ccc(CC2(CO)CCN(Cc3cnn(C)c3)CC2)cc1,0.198% (inactive)
26,C[C@H](CO)N1C[C@H](C)[C@H](CN(C)C(=O)Nc2ccc3c(c2)OCO3)Oc2cc(C#Cc3ccncc3)ccc2S1(=O)=O,-0.273% (inactive)

row,Compound,"activity (Tm shift, normalised)"
1,c1cc(-c2ccc3[nH]ccc3c2)n2ccnc2c1,43.4% (active)
2,C[C@H]1CN([C@@H](C)CO)C(=O)c2cc(-c3cccc(F)c3)cnc2O[C@@H]1CN(C)Cc1cncnc1,0.062% (inactive)
3,COc1ccc(S(=O)(=O)N(C)C[C@@H]2OCCCC[C@H](C)Oc3ccc(NC(=O)NC(C)C)cc3C(=O)N([C@@H](C)CO)C[C@@H]2C)cc1,-0.199% (inactive)
4,CCc1cc(-c2n[nH]c(=S)n2CC(C)C)cs1,-0.833% (inactive)
5,COc1ccc(NC(=O)Nc2ccc3c(c2)C(=O)N([C@H](C)CO)C[C@H](C)[C@@H](CN(C)Cc2ccc(C(=O)O)cc2)OCCCC[C@H](C)O3)cc1,-0.009% (inactive)
6,CCN(CC(=O)NC(=O)NCc1ccccc1)Cc1nc2ccccc2c(=O)[nH]1,43% (active)
7,C[C@H]1CN([C@@H](C)CO)C(=O)c2cccc(NC(=O)Nc3ccccc3)c2O[C@H]1CN(C)S(=O)(=O)c1ccc(Cl)cc1,-0.286% (inactive)
8,Cc1cc(C(=O)Nc2ccc3c(c2)C(=O)N(C)[C@H]2CC[C@H](CC(=O)NCC(F)(F)F)O[C@@H]2CO3)no1,-0.217% (inactive)
9,CCC(C)N(C(=O)CSc1nnnn1-c1ccccc1OC)C1CCS(=O)(=O)C1 (configuration not stated),-0.269% (inactive)
10,Cc1ccc(S(=O)(=O)NCC[C@H]2CC[C@H](NC(=O)c3ccccn3)[C@@H](CO)O2)cc1,-0.462% (inactive)
11,O=C(C[C@H]1C[C@@H]2c3cc(NC(=O)Nc4ccc(C(F)(F)F)cc4)ccc3O[C@@H]2[C@@H](CO)O1)NCC1CC1,5.86% (active)
12,C[C@H](CO)N1C[C@H](C)[C@H](CN(C)C(=O)Nc2ccc(F)cc2)Oc2ncc(-c3cc4ccccc4o3)cc2C1=O,-0.101% (inactive)
13,CCC(=O)N1C[C@@H](C)[C@H](OC)CN(C)C(=O)c2ccc(NC(=O)COC)cc2OC[C@@H]1C,0.031% (inactive)
14,CCC1(C)COC(c2ccc(OC)c(OC)c2)OC1 (configuration not stated),-0.154% (inactive)
15,COc1ccccc1/C=N/N1CCN(Cc2ccccc2Cl)CC1,-0.025% (inactive)
16,NS(=O)(=O)c1ccc(NC(=O)COC(=O)CCc2c[nH]c3ccccc23)cc1,43.3% (active)
17,O=C(NCC[C@@H]1CC[C@H](NC(=O)C2CC2)[C@@H](CO)O1)c1cc(Cl)cc(Cl)c1,-0.053% (inactive)
18,CC(C)NC(=O)N1[C@H](CNC(=O)CN(C)C)[C@@H](c2ccccc2)[C@@H]1CO,-0.154% (inactive)
19,Cc1ccc(C(=O)NC(=S)Nc2ccc(N3CCOCC3)cc2)cc1,-0.25% (inactive)
20,C[C@@H]1CCCCO[C@@H](CN(C)Cc2ccc(C(=O)O)cc2)[C@@H](C)CN([C@@H](C)CO)C(=O)c2cc(NC(=O)Nc3ccc(C(F)(F)F)cc3)ccc2O1,10.4% (active)
21,O=C(C[C@H]1C(=O)N(c2ccc(F)c(F)c2)C[C@@H]1Cc1ccccc1)Nc1ccccc1,-0.246% (inactive)
22,O=S(=O)(c1ccccc1)c1nc(-c2ccccc2)oc1NCCCN1CCOCC1,0.296% (inactive)
23,CO[C@@H](CN(C)S(=O)(=O)c1ccccc1)[C@@H](C)CN(Cc1ccccc1Cl)[C@H](C)CO,0.183% (inactive)
24,Cc1cc(C)cc(NC(=O)CCN2C(=O)c3ccccc3C2=O)c1,0.073% (inactive)
25,OC[C@@H]1[C@H](c2ccc(Br)cc2)[C@@H]2CN(Cc3ccccn3)CCCCN12,0.488% (inactive)
26,O=C(O)CCCCCCC(=O)NOCc1ccccc1,-0.15% (inactive)

row,Compound,"activity (Tm shift, normalised)"
1,CCc1ccccc1NC(=O)CSc1nnc(-c2ccncc2)o1,-0.04% (inactive)
2,CC(C)c1nc2sc3c(c2c(=O)n1N)CC(C)(C)OC3,42.9% (active)
3,S=C(c1ccc(-c2ccccc2)o1)N1CCCCC1,43.4% (active)
4,O=C(NCC[C@@H]1CC[C@@H](NC(=O)c2ccccc2F)[C@H](CO)O1)c1ccc2c(c1)OCO2,-0.277% (inactive)
5,O=C(NCC[C@H]1CC[C@@H](NC(=O)c2cnccn2)[C@H](CO)O1)Nc1ccc(Cl)cc1,0.223% (inactive)
6,Cc1ccc(-c2c[n+](CC(=O)Nc3ccccc3)c3n2CCC3)cc1,-0.075% (inactive)
7,CC(Sc1nncn1C)C(=O)Nc1cc(C(F)(F)F)ccc1N1CCOCC1 (configuration not stated),43% (active)
8,O=C(O)c1ccc(/C=N/NC(=S)NCc2ccccc2)cc1,0.16% (inactive)
9,C=CCc1ccccc1OCC(O)CN1CCN(CCO)CC1 (configuration not stated),-0.051% (inactive)
10,COc1ccccc1C(=O)c1ccccc1C(=O)c1ccccc1,43.7% (active)
11,COc1ccc(CNC(=O)C2CCN(S(=O)(=O)c3ccc(SC)cc3)CC2)cc1,-0.235% (inactive)
12,C[C@H](CO)N1C[C@H](C)[C@@H](CN(C)C(=O)C2CCOCC2)Oc2cc(-c3ccc(C(=O)N(C)C)cc3)ccc2S1(=O)=O,-0.068% (inactive)
13,O=C(/C=C/c1ccc2c(c1)OCCO2)c1ccc(O)cc1,2.05% (active)
14,Cc1cccc(C)c1OCC(=O)NC(Cc1c[nH]c2ccccc12)C(=O)O (configuration not stated),-0.152% (inactive)
15,COc1ccc(S(=O)(=O)N2CC[C@@H]3[C@H](CO)Nc4ccc(C#Cc5cccc(OC)c5)cc4[C@@H]32)cc1,0.013% (inactive)
16,CCOc1c(OC)cccc1C(=O)NCC1(c2ccccc2)CCCC1,-0.318% (inactive)
17,CN1C(=O)c2cc(NC(=O)c3cnccn3)ccc2OC[C@H]2O[C@@H](CC(=O)NCC3CCCCC3)CC[C@@H]21,-0.186% (inactive)
18,CC(=O)Nc1ccc(/C=N/Nc2ccc(C(=O)c3c(C)cc4ccccn34)cc2[N+](=O)[O-])cc1,-0.063% (inactive)
19,COc1ccc2c(C)cc(SCC(=O)NCC3CCCO3)nc2c1 (configuration not stated),0.011% (inactive)
20,CC(C)NC(=O)N1[C@H](CO)[C@@H]2c3ccccc3N(C(=O)Nc3cccc(Cl)c3)C[C@@H]21,0.043% (inactive)
21,CS(=O)(=O)N1CC(=O)N2[C@@H](CO)[C@@H](c3ccc(C#CCC4CCCC4)cc3)[C@@H]2C1,-0.002% (inactive)
22,Cc1ccnc(NC(=O)CCNS(=O)(=O)c2ccc(C)c(C)c2)c1,-0.078% (inactive)
23,Cc1ccc(S(=O)(=O)Oc2ccc(/C=N/NC(=O)c3ccncc3)cc2)cc1,0.38% (inactive)
24,O=C(C[C@@H]1C[C@@H]2c3cc(NC(=O)Nc4ccc(C(F)(F)F)cc4)ccc3O[C@@H]2[C@@H](CO)O1)NCCc1ccccc1,0.083% (inactive)
25,Cc1cc(C)n(S(=O)(=O)c2cccc([N+](=O)[O-])c2)n1,-0.005% (inactive)
